# Hits are enriched below; roughly 1.8% of the tested compounds scored in any of these assays.
# AI-2 QS modul: Vibrio harveyi AI-2 quorum sensing modulators, primary screen, JMH597 strain, luminescence/OD600 ratio | Vibrio harveyi JMH597 AI-2 luminescence/OD600 ratio, 9 h; active compounds read low; strain lacks LuxN and CqsS sensors; 0 = neutral-control median | activity change, % at 7.5 µM | actives 0.4% (n = 300,000); in the data active means activity change below about -75%, passing the limit was not always enough; inconclusive means no clear call, values can overlap the other calls;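 further: luminescence divided by OD600 gain over 9 h not by final OD600 alone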
# Bfl-1 A1 inh: caspase 3/7 activation in MEF A1-2A-BIM cells, primary screen, A1 inhibitor project, cell-based, luminescence, HTS | Caspase-Glo 3/7 luminescence, 3 h; percent of clofoctol response, vehicle zero | caspase activation, % (no concentration beside the values) | actives 0.066% (n = 330,000) | AID 2462, 2010;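 active means over half of replicate activation scores above 10%, or exactly half above 10 with the replicate mean above 10; inconclusive means replicate mean below 10 yet half the replicates above 10; inactive means over half of replicates below 10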
# SUMO Mot1 rescue: yeast Mot1-301 growth rescue at high temperature, primary screen, SUMOylation pathway inhibitor project, S. cerevisiae, ATP luminescence, 38.5C. actives 1% (n = 320,000). growth rescue, % at 18.8 µM. S. cerevisiae Mot1-301 growth rescue; percent above DMSO median, 100 means doubled. AID 2716, 2010;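 active means every valid replicate shows activation above 250% relative to neutral control wells; inactive means the rest, any valid replicate at or below 250%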;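 further: OY570 slx delta 5 strain wells were the positive control but not used for scaling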
# aDG glyco up: activators of alpha-DG glycosylation, primary screen, uHTS, Pro5-aDG cells, AlphaScreen; alpha-DG glycosylation AlphaScreen (IIH6); 0% Pro5, 100% B10-LARGE cell signal; activation, % at 10 µM; actives 0.22% (n = 360,000);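 active means activation of at least 8% versus controls, or a plate z-score of at least 8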;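 further: Pro5 are CHO cells carrying HIG-tagged alpha-DG that lacks glycosylation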
# ARNT-TACC3 inh: disruptors of ARNT/TACC3 protein interaction, primary screen, biochemical, AlphaScreen, single concentration. Transforming acidic coiled-coil-containing protein 3 (Homo sapiens), Q9Y6A5. AlphaScreen His-ARNT PAS-B/GST-TACC3 binding, luminescence; TACC3 fragment carries E629A point mutation. inhibition, % at 9.99 µM. actives 0.66% (n = 390,000);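 active means mean inhibition of replicates at least 50% and at least half of replicates each reaching 50%; inconclusive means half or more replicates reach 50% but mean below 50%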;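 further: 0% = complete ARNT plus TACC3 wells and 100% = ARNT alone without TACC3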
# Mot1 SUMO dose: growth restoration of Mot1-301 yeast on galactose, dose response, SUMO pathway inhibitor project, whole organism, S. cerevisiae, ATP luminescence, cherry-picked samples; S. cerevisiae Mot1-301 galactose growth, 24 h; -100 = growth of slx-deleted rescue strain; growth activity, percent, % at 42 µM; shares compounds with SUMO Mot1 rescue; 2,300 tested, under 10 active;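 active means Signal drops as the depositor expects, and the fitted half-maximal dose is no more than ten times the top valid tested dose; inconclusive means Poor fit, or a flat curve whose signal drops by 30% to 70%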;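 further: more negative values mean stronger growth rescue toward the control strain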
# * hit, by the source's call; ? = inconclusive; nt = no result shown; + = active, no number; ! = a repeat was not active; [ ] = another dose, or the depositor's remark.
SMILES,AI-2 QS modul,Bfl-1 A1 inh,SUMO Mot1 rescue,aDG glyco up,ARNT-TACC3 inh,Mot1 SUMO dose
C/C(=N\NC(=O)c1cccc(N/N=C(\C)c2ccc([N+](=O)[O-])cc2)c1)c1ccc([N+](=O)[O-])cc1,20,0,540*,0,2,1
Cc1cc(C)cc(C(=O)N2CCC3(CC2)NCCc2[nH]cnc23)c1,28,0,396*,0,-13,0
CCOC(=O)N1CCN(C(=O)CNC(=O)c2nn(-c3ccc(OC)cc3OC)c(=O)c3ccccc23)CC1,3,0,-16,0,-16,nt
Oc1cccc2ccc(/C=C/c3ccccc3Br)nc12,37,-8,528*,0,1,0
O=C(NCc1ccccc1)Nc1cccn(Cc2ccc(F)cc2)c1=O,11,1,-10,1,-5,nt
CCOC(=O)C1=Nc2ccccc2C1=[N+]=[N-],-39,-1,366*,1,-2,-1
CC1CCCCN1C(=O)C(Cc1ccccc1)N1C(=O)C2CCCCC2C1=O (stereo not given),36,-1,862*,0,-10,-1
CN(C(=O)COC(=O)c1cc2ccccc2cc1O)c1c(N)n(Cc2ccccc2)c(=O)[nH]c1=O,nt,0,427*,0,0,0
COC(=O)c1cc(N=Nc2c(C)[nH]c3ccccc23)cc(C(=O)OC)c1,24,0,945*,0,-5,0
O=C(NCCCN1CCN(c2ccccc2F)CC1)Nc1ccccc1[N+](=O)[O-],32,0,447*,0,14,0
C[C@@H]1CN([C@H](C)CO)C(=O)Cc2cc(NS(C)(=O)=O)ccc2O[C@H]1CN(C)CC1CC1,nt,nt,nt,nt,-3,nt
COc1ccc(/C=C(\C#N)C(=O)c2cccn2C)cc1,35,0,396*,0,-2,0
C[C@H](CO)N1C[C@H](C)[C@H](CN(C)Cc2ccc(C(=O)Nc3ccccc3N)cc2)Oc2c(cccc2N(C)C)C1=O,nt,nt,nt,nt,-2,nt
COC(=O)[C@@H](NC(=O)c1ccccc1)[C@@H](C)O,11,1,-4,0,-1,nt
O=C(NCc1nc(-c2ccccc2)no1)c1cccs1,-79*,-1,499*,0,-6,-1
CCN(CC)S(=O)(=O)c1ccc(N2CCCCC2)c(NC(=O)C2CSC3(C)CCC(=O)N23)c1 (stereo not given),nt,nt,nt,0,nt,nt
Brc1ccc(-c2csc(N3CCC(c4ccccc4)C3)n2)cc1 (stereo not given),9,0,23,0,9,nt
CCC1CCCCN1S(=O)(=O)c1ccc(NC(=O)c2cccs2)cc1 (stereo not given),27,0,3,1,0,nt
CCOC(=O)c1ccc(NC(=O)CC2Sc3ncnn3C2=O)cc1 (stereo not given),27,-1,674*,0,0,-1
COc1cccc(N=Nc2c(=O)[nH]n3c(=O)cc(C)[nH]c23)c1,0,-3,372*,0,23,1
CCCc1nc(NCc2ccccc2)c(C#N)c2c1CCCC2,1,0,789*,0,nt,0
CCCNC(=O)COC(=O)CCC(=O)c1cccs1,15,-1,422*,0,-2,0
CCCNC(=O)Cn1nc(C)n2c(cc3cc(F)ccc32)c1=O,57,0,+,0,-6,0
Cc1ccccc1-c1nc(CN2CCCC(C(=O)NCc3cccnc3)C2)c(C)o1 (stereo not given),5,1,+,0,6,0
c1coc(C2OCC3(CO2)COC(c2ccco2)OC3)c1 (stereo not given),-9,0,523*,0,-11,-1
SMILES,AI-2 QS modul,Bfl-1 A1 inh,SUMO Mot1 rescue,aDG glyco up,ARNT-TACC3 inh,Mot1 SUMO dose
COc1ccc(NC(=O)COC(=O)Cn2cnc3ccccc32)cc1,nt,0,-17,0,nt,nt
Oc1ccc(Br)cc1/C=N/Nc1ncc(-c2ccccc2)cn1,30,0,-4,0,-3,nt
O=C(Cc1ccc(Cl)cc1Cl)OCC(=O)c1ccc[nH]1,0,-1,581*,0,-7,1
Cc1cc(NC(=O)CCC(=O)N(c2cccnc2)C(C(=O)NC2CCCC2)c2ccccc2)no1 (stereo not given),38,0,+,0,nt,0
O=C(Nc1nnc(-c2ccncc2)o1)c1ccc2ccccc2c1,20,-2,-12,0,20,nt
O=C(Nc1cccc(N=Cc2cc(Br)cc(Br)c2O)c1)c1ccco1,3,0,766*,0,-1,-1
CC(Cc1ccc(O)c(O)c1)C(C)Cc1ccc(O)c(O)c1 (stereo not given),2,1,553*,nt,nt,0
Clc1ccc(CNC2CCCC2)c(Cl)c1,-2,0,-7,0,-7,nt
Cc1ccc(-n2c(C)cc(/C=N/NC(=O)c3ccncc3)c2C)cc1C,2,0,753*,0,9,0
Clc1ccc(CSc2nnc(CN3CCOCC3)n2-c2ccccc2)cc1Cl,?,0,588*,0,3,0
CCS(=O)(=O)N1CCCC(C(=O)NCc2cccnc2)C1 (stereo not given),25,0,362*,0,4,0
O=c1/c(=C/c2ccccn2)sc2n1CN(c1ccccc1)CN=2,25,0,5,0,8,nt
COc1cc(NC(=O)c2ccccc2F)c(OC)cc1NC(=O)CN1CCCCC1,6,0,552*,0,nt,0
CC(C(=O)Nc1ccc(S(=O)(=O)N2CCCC2)cc1)N1CCN(C(=O)c2ccco2)CC1 (stereo not given),-11,-1,-8,0,-2,nt
COc1cccc(OC)c1C(=O)N1CCN(Cc2ccccc2C)CC1,-9,0,359*,0,-1,1
Cc1nc(-c2cccc(S(=O)(=O)N3CCOCC3)c2)cs1,38,0,730*,0,3,0
CC(C)c1nc2n[nH]c(N)c2c2c1CCC2,3,0,408*,0,nt,0
CN(C)CCCOC(=O)c1ccccc1,15,0,-3,0,-1,nt
Cc1cc(C)n(C2CC(=O)N(c3cccc(Cl)c3)C2=O)n1 (stereo not given),3,0,-22,0,1,nt
COc1ccc(C(=O)c2c(C)c3cc(C)ccc3n2CC(O)CN2CCOCC2)cc1 (stereo not given),0,0,924*,0,14,-1[21 µM]
CN1C(C(=O)Nc2ccccn2)=C(O)c2sccc2S1(=O)=O,10,-1,982*!,0,5,0
